{"source": "PubChem BioAssay (NCI)", "note": "About 83,000 compounds went through this panel and 20% of them were active in at least one assay; those are over-represented in the sample as a whole.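 Activity criterion: percent growth below 10, measured after cells in 96-well plates were exposed to a single compound concentration for 48 hours.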 A number with no mark means an inactive call. The source made the active and inactive calls."}
{"system": "UACC-62 melanoma", "test": "NCI-60 one-dose screen, 48 h (100 = growth as untreated, 0 = no growth, -100 = all killed)", "details": "10 µM unless noted"}
{"smiles": "Cc1cc(N2CCCCCC2)nc(N2CCN(CC(=O)Nc3ccc4c(ccn4Cc4ccccc4)c3)CC2)n1", "growth": "49.2%"}
{"smiles": "CC1(C)C(=O)/C(=C\\c2cccnc2)C[C@]2(C)[C@H]3CC[C@@H]4[C@H]5[C@H](C(=O)/C=C/c6cccnc6)CC[C@]5(C(=O)O)CC[C@@]4(C)[C@]3(C)CC[C@@H]12", "growth": "-89.8% [100 µM] (active)"}
{"smiles": "CCN(CC)CCSC(=O)C(O)(c1ccccc1)C1CCCC1", "note": "(stereo not given)", "growth": "86.9%"}
{"smiles": "O=C(NNc1ccc(-c2ccccc2)nn1)c1ccccc1", "growth": "96.6%"}
{"smiles": "Cc1cc2c(C(C)C)c(O)c(O)c(C=NCc3ccoc3)c2c(O)c1-c1c(C)cc2c(C(C)C)c(O)c(O)c(C=NCc3ccco3)c2c1O", "growth": "67.9%"}
{"smiles": "c1ccc(-c2nnc(-c3c[nH]c4ncccc34)s2)cc1", "growth": "81.2%"}
{"smiles": "Cc1ccc(-c2cc(-c3ccc(C)cc3)nc(NCCNc3ccnc4cc(Cl)ccc34)n2)cc1", "growth": "-79.9% (active)"}
{"smiles": "Cn1cc(-c2noc(C(=O)c3cn(C)c4ncccc34)n2)c2ccccc21", "growth": "91.8%"}
{"smiles": "Cc1cc(NN=C(c2ccc(O)cc2)c2ccc(O)cc2)c([N+](=O)[O-])cc1[N+](=O)[O-]", "growth": "69.1%"}
{"smiles": "O=C(C[n+]1ccn(CC(OCc2ccc(Cl)cc2Cl)c2ccc(Cl)cc2Cl)c1)c1ccc(F)cc1", "note": "(stereo not given)", "growth": "-95.8% (active)"}
{"smiles": "COc1cc(-c2nc(SCCC(C)C)nc(Nc3ccc(S(N)(=O)=O)cc3)c2C#N)cc(OC)c1OC", "growth": "45.7%"}
{"smiles": "CC(C)=CCC[C@](C)(O)[C@H]1CC[C@]2(C)[C@@H]1CC[C@@H]1[C@@]3(C)CC[C@H](OC(=O)CCC(=O)O)C(C)(C)[C@@H]3CC[C@]12C", "growth": "-75.4% [100 µM] (active)"}
{"smiles": "C=C(C)[C@@H]1CC[C@]2(C)[C@H](CC[C@@H]3[C@@H]([C@@](C)(O)CCC=C(C)C)CC[C@]32C)[C@@]1(C)CCC(=O)O", "growth": "-75.3% [100 µM] (active)"}
{"smiles": "O=C(CCN1CCCCC1)c1ccc2ccccc2c1", "growth": "97.2%"}
{"smiles": "O=C(N/N=C/c1c(Cl)cccc1Cl)c1cccc(Nc2ccnc(C(F)(F)F)c2)c1", "growth": "72.5%"}
{"smiles": "CCc1ccc(C2=C/C(=C/c3ccccc3)C(=O)N2CCc2ccc(S(N)(=O)=O)cc2)cc1", "growth": "95.2%"}
{"smiles": "COc1cc2c(cc1OCCCCCOc1ccc(-n3c(C)nc4ccccc4c3=O)cc1)N=C[C@@H]1CCCN1C2=O", "growth": "-74% (active)"}
{"smiles": "CCN(CCO)CCC(=O)c1ccc([N+](=O)[O-])cc1", "growth": "104%"}
{"smiles": "COc1c(B(O)O)cccc1-c1nc2ccc3[nH]ncc3c2c2c1CCC2", "growth": "57.6%"}
{"smiles": "Cc1ccc(-c2cc(O)c(-c3ccc(C)cc3C)cc2O)c(C)c1", "growth": "54.8%"}
{"smiles": "C=C(C)[C@@H]1CC[C@]2(c3ncc(C)o3)CC[C@]3(C)[C@H](CC[C@@H]4[C@@](C)(CCC#N)[C@H](C(=C)C)CC[C@]43C)[C@@H]12", "growth": "-91% [100 µM] (active)"}
{"smiles": "Nc1nc(Nc2ccccc2)c2ncn(Cc3ccc4c(c3)OCO4)c2n1", "growth": "41.3%"}
{"smiles": "CC(=O)OC[C@]12CC[C@@H](C(=O)CBr)[C@@H]1[C@H]1CC[C@@H]3[C@@]4(C)CCCNC(C)(C)[C@@H]4CC[C@@]3(C)[C@]1(C)CC2", "growth": "-90.9% [100 µM] (active)"}
{"smiles": "C[C@@H]1C[C@H]2C(=O)O[C@@H](C)[C@H](NC(=O)[C@H](Cc3cc(F)cc(F)c3)NC(=O)Nc3ccc(Cl)cc3F)C(=O)N3C[C@H](O)C[C@H]3C(=O)N3CCN(C)C[C@H]3C(=O)N[C@@H](C)C(=O)N2C1", "growth": "31.1%"}
{"smiles": "COC(=O)C(=Cc1ccccc1[N+](=O)[O-])C(=O)OC", "growth": "19.6%"}
{"smiles": "CC1Cc2c(Cl)ncnc2N(C)c2ccc(Cl)cc21", "note": "(stereo not given)", "growth": "11.8%"}
{"smiles": "CC1(C(=O)O)CCC(N)(C(=O)O)C1(C)C", "note": "(stereo not given)", "growth": "107%"}
{"system": "LOX IMVI melanoma", "test": "NCI-60 one-dose screen, 48 h (100 = growth as untreated, 0 = no growth, -100 = all killed)", "details": "10 µM unless noted"}
{"smiles": "O=C(Nc1ccc(CN2CCOCC2)c(C(F)(F)F)c1)c1nc2ccc3[nH]ncc3c2c2c1CCCC2", "growth": "90.5%"}
{"smiles": "CC(C)[C@H]1CCC2=C3CC[C@]45OC(=O)[C@@]6(CCC(C)(C)C[C@H]64)CC[C@@]5(C)[C@]3(C)CC[C@@]21C", "growth": "78.8% [100 µM]"}
{"smiles": "Cc1ccc2c(c1)/C(=N\\N=C/c1cn(C(C)C)c3ccccc13)C(=O)N2", "growth": "20%"}
{"smiles": "COc1ccc(C(=O)c2nccc3cc(OC)c(OC)cc23)cc1OC", "growth": "93.3%"}
{"smiles": "Nc1cc(C(=O)O)[nH]c(=S)n1", "growth": "100%"}
{"smiles": "CC1(C)CC[C@]2(C(=O)O)CC[C@]3(C)C(=CC[C@@H]4[C@@]5(C)C/C(=C/c6cccnc6)[C@H](O)C(C)(C)[C@@H]5CC[C@]43C)[C@@H]2C1", "growth": "-87.1% [100 µM] (active)"}
{"smiles": "ClC1=C(Cl)C(Cl)=C(Cl)C1=Cc1ccccc1", "growth": "-91.5% (active)"}
{"smiles": "CCCCC(CCCCCC(CCCC)C1NC(C)Cc2cc(OC)c(OC)cc21)C1NC(C)Cc2cc(OC)c(OC)cc21", "note": "(stereo not given)", "growth": "-99.1% (active)"}
{"smiles": "COc1ccccc1S(=O)Nc1ccccc1", "note": "(stereo not given)", "growth": "99.4%"}
{"smiles": "Cc1cnc(N)nc1OCC(C)(C)CNC(=O)c1cccc(-c2ccc(S(=O)(=O)Nc3ccc4c(c3)N(C(=O)C3CC3)CCC4)cc2)c1", "growth": "76.6%"}
{"smiles": "C=C(C)[C@@H]1CC[C@]2(COC(=O)c3ccccc3C(=O)O)CC[C@]3(C)[C@H](CC[C@@H]4[C@@]5(C)CC[C@H](OC(=O)c6ccccc6C(=O)O)C(C)(C)[C@@H]5CC[C@]43C)[C@@H]12", "growth": "11.2% [100 µM]"}
{"smiles": "Cc1cc(N2CCCCCC2)nc(N2CCN(CC(=O)Nc3ccc4c(ccn4Cc4ccccc4)c3)CC2)n1", "growth": "44.1%"}
{"smiles": "CC1(C)C(=O)/C(=C\\c2cccnc2)C[C@]2(C)[C@H]3CC[C@@H]4[C@H]5[C@H](C(=O)/C=C/c6cccnc6)CC[C@]5(C(=O)O)CC[C@@]4(C)[C@]3(C)CC[C@@H]12", "growth": "-68.9% [100 µM] (active)"}
{"smiles": "CCN(CC)CCSC(=O)C(O)(c1ccccc1)C1CCCC1", "note": "(stereo not given)", "growth": "90.3%"}
{"smiles": "O=C(NNc1ccc(-c2ccccc2)nn1)c1ccccc1", "growth": "98.9%"}
{"smiles": "Cc1cc2c(C(C)C)c(O)c(O)c(C=NCc3ccoc3)c2c(O)c1-c1c(C)cc2c(C(C)C)c(O)c(O)c(C=NCc3ccco3)c2c1O", "growth": "37%"}
{"smiles": "c1ccc(-c2nnc(-c3c[nH]c4ncccc34)s2)cc1", "growth": "97%"}
{"smiles": "Cc1ccc(-c2cc(-c3ccc(C)cc3)nc(NCCNc3ccnc4cc(Cl)ccc34)n2)cc1", "growth": "-92.3% (active)"}
{"smiles": "Cn1cc(-c2noc(C(=O)c3cn(C)c4ncccc34)n2)c2ccccc21", "growth": "94.8%"}
{"smiles": "Cc1cc(NN=C(c2ccc(O)cc2)c2ccc(O)cc2)c([N+](=O)[O-])cc1[N+](=O)[O-]", "growth": "25.3%"}
{"smiles": "O=C(C[n+]1ccn(CC(OCc2ccc(Cl)cc2Cl)c2ccc(Cl)cc2Cl)c1)c1ccc(F)cc1", "note": "(stereo not given)", "growth": "-87.4% (active)"}
{"smiles": "COc1cc(-c2nc(SCCC(C)C)nc(Nc3ccc(S(N)(=O)=O)cc3)c2C#N)cc(OC)c1OC", "growth": "5.65% (active)"}
{"smiles": "CC(C)=CCC[C@](C)(O)[C@H]1CC[C@]2(C)[C@@H]1CC[C@@H]1[C@@]3(C)CC[C@H](OC(=O)CCC(=O)O)C(C)(C)[C@@H]3CC[C@]12C", "growth": "-64.1% [100 µM] (active)"}
{"smiles": "C=C(C)[C@@H]1CC[C@]2(C)[C@H](CC[C@@H]3[C@@H]([C@@](C)(O)CCC=C(C)C)CC[C@]32C)[C@@]1(C)CCC(=O)O", "growth": "-100% [100 µM] (active)"}
{"smiles": "O=C(CCN1CCCCC1)c1ccc2ccccc2c1", "growth": "93.3%"}
{"smiles": "O=C(N/N=C/c1c(Cl)cccc1Cl)c1cccc(Nc2ccnc(C(F)(F)F)c2)c1", "growth": "83.7%"}
{"smiles": "CCc1ccc(C2=C/C(=C/c3ccccc3)C(=O)N2CCc2ccc(S(N)(=O)=O)cc2)cc1", "growth": "94.9%"}
{"smiles": "COc1cc2c(cc1OCCCCCOc1ccc(-n3c(C)nc4ccccc4c3=O)cc1)N=C[C@@H]1CCCN1C2=O", "growth": "-32.2% (active)"}
{"smiles": "CCN(CCO)CCC(=O)c1ccc([N+](=O)[O-])cc1", "growth": "98.5%"}
{"smiles": "COc1c(B(O)O)cccc1-c1nc2ccc3[nH]ncc3c2c2c1CCC2", "growth": "53.3%"}
{"smiles": "Cc1ccc(-c2cc(O)c(-c3ccc(C)cc3C)cc2O)c(C)c1", "growth": "33.4%"}
{"smiles": "C=C(C)[C@@H]1CC[C@]2(c3ncc(C)o3)CC[C@]3(C)[C@H](CC[C@@H]4[C@@](C)(CCC#N)[C@H](C(=C)C)CC[C@]43C)[C@@H]12", "growth": "-83.6% [100 µM] (active)"}
{"smiles": "Nc1nc(Nc2ccccc2)c2ncn(Cc3ccc4c(c3)OCO4)c2n1", "growth": "48%"}
{"smiles": "CC(=O)OC[C@]12CC[C@@H](C(=O)CBr)[C@@H]1[C@H]1CC[C@@H]3[C@@]4(C)CCCNC(C)(C)[C@@H]4CC[C@@]3(C)[C@]1(C)CC2", "growth": "-91.6% [100 µM] (active)"}
{"smiles": "C[C@@H]1C[C@H]2C(=O)O[C@@H](C)[C@H](NC(=O)[C@H](Cc3cc(F)cc(F)c3)NC(=O)Nc3ccc(Cl)cc3F)C(=O)N3C[C@H](O)C[C@H]3C(=O)N3CCN(C)C[C@H]3C(=O)N[C@@H](C)C(=O)N2C1", "growth": "43.4%"}
{"smiles": "COC(=O)C(=Cc1ccccc1[N+](=O)[O-])C(=O)OC", "growth": "10.7%"}
{"smiles": "CC1Cc2c(Cl)ncnc2N(C)c2ccc(Cl)cc21", "note": "(stereo not given)", "growth": "-69.3% (active)"}
{"smiles": "CC1(C(=O)O)CCC(N)(C(=O)O)C1(C)C", "note": "(stereo not given)", "growth": "109%"}
